Measured values from the supplement of paper PMC10849652.
Of roughly 8,800 targets only a part is listed; those with a hit were picked by preference. About 0.5% of all pairs of compound and target were hits.

Tests used:
Assay in all cases: log2 fold change, soluble protein after heating vs DMSO (PISA); higher = thermal stabilisation; K562 lysate, 10 uM; active = over 0.2 and 3.5 SD of the protein, either way, in both replicates (recomputed)
alvocidib = compound: CN1CC[C@H](c2c(O)cc(O)c3c(=O)cc(-c4ccccc4Cl)oc23)[C@H](O)C1 [alvocidib]
Outline: (§1)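 Values give the log-two fold change in thermal stability against solvent controls, from duplicates. Crude K562 extract at 1 mg/mL protein, made by dounce homogenisation in PBS pH 7.4 with 1 mM MgCl2, was treated with 10 μM compound for 30 min. After 3 min heating across 48°C-58°C, aliquots were pooled, adjusted to 0.5% NP-40 at 4°C and centrifuged at 21,000xg for 90 min. The supernatant was measured by TMTpro 16plex LC-MS/MS with channel sums equalised.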

Tubastatin A = compound: CN1CCc2c(c3ccccc3n2Cc2ccc(C(=O)NO)cc2)C1 [Tubastatin A]
Outline: as §1

[1] = compound: CNC(=O)C1=CC=CC=C1NC2=NC(=NC=C2Cl)NC3=C(C=C(C=C3)N4CCOCC4)OC
Outline: as §1

defactinib = compound: CNC(=O)c1ccc(Nc2ncc(C(F)(F)F)c(NCc3nccnc3N(C)S(C)(=O)=O)n2)cc1 [defactinib]
Outline: as §1

[2] = compound: CNc1nc(-c2ccc3c(N)n[nH]c3c2)cc(N2C[C@@H](C(=O)NC3CCCCC3)CC[C@H]2C)n1
Outline: as §1

encorafenib = compound: COC(=O)N[C@@H](C)CNc1nccc(-c2cn(C(C)C)nc2-c2cc(Cl)cc(NS(C)(=O)=O)c2F)n1 [encorafenib]
Outline: as §1

[3] = compound: COC(=O)[C@H](CCSC)NC(=O)C1=C(C=C(C=C1)NC[C@H](CS)N)C2=CC=CC=C2
Outline: as §1

alisertib = compound: COc1cc(Nc2ncc3c(n2)-c2ccc(Cl)cc2C(c2c(F)cccc2OC)=NC3)ccc1C(=O)O [alisertib]
Outline: as §1

[4] = compound: COc1cc2nc(-c3cc(F)ccc3O)nc(N[C@@H]3CNC[C@H]3C(C)(C)O)c2cc1OC
Outline: as §1

gefitinib = compound: COc1cc2ncnc(Nc3ccc(F)c(Cl)c3)c2cc1OCCCN1CCOCC1 [gefitinib]
Outline: as §1

lapatinib = compound: CS(=O)(=O)CCNCc1ccc(-c2ccc3ncnc(Nc4ccc(OCc5cccc(F)c5)c(Cl)c4)c3c2)o1 [lapatinib]
Outline: as §1

pictilisib = compound: CS(=O)(=O)N1CCN(Cc2cc3nc(-c4cccc5[nH]ncc45)nc(N4CCOCC4)c3s2)CC1 [pictilisib]
Outline: as §1

crizotinib = compound: C[C@@H](Oc1cc(-c2cnn(C3CCNCC3)c2)cnc1N)c1c(Cl)ccc(F)c1Cl [crizotinib]
Outline: as §1

[5] = compound: C[C@H](C1=CC=C(C=C1)C(=O)NC2=C3C=CNC3=NC=C2)N
Outline: as §1

duvelisib = compound: C[C@H](Nc1ncnc2nc[nH]c12)c1cc2cccc(Cl)c2c(=O)n1-c1ccccc1 [duvelisib]
Outline: as §1

gandotinib = compound: Cc1cc(Nc2cc(CN3CCOCC3)c3nc(C)c(Cc4ccc(Cl)cc4F)n3n2)n[nH]1 [gandotinib]
Outline: as §1

tozasertib = compound: Cc1cc(Nc2cc(N3CCN(C)CC3)nc(Sc3ccc(NC(=O)C4CC4)cc3)n2)n[nH]1 [tozasertib]
Outline: as §1

doramapimod = compound: Cc1ccc(-n2nc(C(C)(C)C)cc2NC(=O)Nc2ccc(OCCN3CCOCC3)c3ccccc23)cc1 [doramapimod]
Outline: as §1

bafetinib = compound: Cc1ccc(NC(=O)c2ccc(CN3CC[C@H](N(C)C)C3)c(C(F)(F)F)c2)cc1Nc1nccc(-c2cncnc2)n1 [bafetinib]
Outline: as §1

[6] = compound: Cc1cccc(CC(=O)N2CCc3c2ccc(-c2cn(C)c4ncnc(N)c24)c3F)n1
Outline: as §1

Measured: log2 fold change

NBN (UniProt O60934)
Sequence of UniProt O60934 (O60934 whole entry, looked up): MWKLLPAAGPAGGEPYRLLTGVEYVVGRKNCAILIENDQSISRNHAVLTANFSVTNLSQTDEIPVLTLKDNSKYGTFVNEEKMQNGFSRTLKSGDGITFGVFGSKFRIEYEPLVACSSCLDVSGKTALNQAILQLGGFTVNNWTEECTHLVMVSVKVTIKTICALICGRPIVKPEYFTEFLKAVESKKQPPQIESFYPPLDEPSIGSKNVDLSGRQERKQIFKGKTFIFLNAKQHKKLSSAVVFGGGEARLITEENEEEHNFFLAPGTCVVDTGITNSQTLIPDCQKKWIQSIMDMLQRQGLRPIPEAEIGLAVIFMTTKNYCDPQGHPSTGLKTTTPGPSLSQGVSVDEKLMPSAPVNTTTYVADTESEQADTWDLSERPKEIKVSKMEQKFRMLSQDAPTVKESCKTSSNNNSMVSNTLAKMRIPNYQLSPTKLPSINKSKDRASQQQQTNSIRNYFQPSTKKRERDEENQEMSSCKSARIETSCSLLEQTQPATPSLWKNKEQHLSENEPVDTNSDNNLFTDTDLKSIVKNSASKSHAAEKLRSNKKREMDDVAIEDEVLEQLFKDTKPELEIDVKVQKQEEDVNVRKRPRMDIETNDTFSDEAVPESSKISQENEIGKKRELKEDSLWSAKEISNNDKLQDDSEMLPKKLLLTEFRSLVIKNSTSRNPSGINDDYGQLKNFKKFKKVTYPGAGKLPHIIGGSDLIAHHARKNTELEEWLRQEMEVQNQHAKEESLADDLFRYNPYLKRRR
inactive: alvocidib 0.008 | Tubastatin A -0.041 | [1] -0.006 | defactinib -0.029 | [2] 0.014 | encorafenib 0.022 | [3] 0.048 | alisertib -0.009 | [4] 0.018 | gefitinib -0.061 | lapatinib 0.008 | pictilisib -0.006 | crizotinib -0.028 | [5] 0.033 | duvelisib -0.006 | gandotinib -0.05 | tozasertib 0.032 | doramapimod 0.001 | bafetinib -0.016 | [6] -0.026

OGFR (UniProt Q9NZT2)
Sequence of UniProt Q9NZT2 (Q9NZT2 whole entry, looked up): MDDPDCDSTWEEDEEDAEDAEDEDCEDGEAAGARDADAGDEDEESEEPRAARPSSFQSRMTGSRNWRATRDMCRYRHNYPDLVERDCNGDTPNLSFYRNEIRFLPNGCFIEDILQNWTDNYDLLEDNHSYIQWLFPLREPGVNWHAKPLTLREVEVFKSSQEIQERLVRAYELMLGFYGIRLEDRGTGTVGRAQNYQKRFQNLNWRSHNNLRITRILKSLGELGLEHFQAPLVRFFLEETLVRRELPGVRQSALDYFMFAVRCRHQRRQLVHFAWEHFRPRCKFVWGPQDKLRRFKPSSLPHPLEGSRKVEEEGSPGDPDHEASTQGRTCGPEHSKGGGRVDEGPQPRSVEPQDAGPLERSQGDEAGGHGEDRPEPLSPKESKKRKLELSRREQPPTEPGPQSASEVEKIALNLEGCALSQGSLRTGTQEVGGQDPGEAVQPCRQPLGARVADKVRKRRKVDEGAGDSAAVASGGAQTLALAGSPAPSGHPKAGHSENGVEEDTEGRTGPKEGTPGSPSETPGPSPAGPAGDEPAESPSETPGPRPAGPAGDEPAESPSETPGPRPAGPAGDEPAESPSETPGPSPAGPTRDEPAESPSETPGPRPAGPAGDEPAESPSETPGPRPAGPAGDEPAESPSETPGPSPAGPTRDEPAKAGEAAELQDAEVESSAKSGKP
inactive: alvocidib 0.022 | Tubastatin A -0.089 | [1] 0.002 | defactinib -0.015 | [2] -0.03 | encorafenib 0.02 | [3] 0.089 | alisertib -0.003 | [4] -0.003 | gefitinib -0.004 | lapatinib 0.014 | pictilisib -0.012 | crizotinib 0.052 | [5] 0.128 | duvelisib -0.008 | gandotinib -0.062 | tozasertib -0.043 | doramapimod -0.012 | bafetinib 0.043 | [6] -0.037

MRPS12 (UniProt O15235)
inactive: alvocidib -0.015 | Tubastatin A 0.026 | [1] -0.021 | defactinib 0.015 | [2] 0.067 | encorafenib 0.011 | [3] -0.168 | alisertib -0.027 | [4] -0.053 | gefitinib -0.032 | lapatinib 0.006 | pictilisib -0.024 | crizotinib -0.019 | [5] 0.003 | duvelisib -0.022 | gandotinib -0.022 | tozasertib 0.048 | doramapimod 0.03 | bafetinib 0.036 | [6] -0.003

NUP205 (UniProt Q92621)
inactive: alvocidib -0.02 | Tubastatin A -0.078 | [1] 0.012 | defactinib 0.015 | [2] -0.003 | encorafenib 0.016 | [3] -0.081 | alisertib 0.008 | [4] 0 | gefitinib -0.018 | lapatinib -0.03 | pictilisib -0.041 | crizotinib -0.1 | [5] -0.047 | duvelisib -0.008 | gandotinib -0.143 | tozasertib 0.015 | doramapimod 0.043 | bafetinib -0.089 | [6] 0.031

NPM3 (UniProt O75607)
inactive: alvocidib -0.04 | Tubastatin A 0.015 | [1] -0.017 | defactinib 0.062 | [2] 0.011 | encorafenib 0.012 | [3] 0.028 | alisertib -0.002 | [4] 0.023 | gefitinib -0.015 | lapatinib 0.087 | pictilisib 0.053 | crizotinib -0.02 | [5] -0.201 | duvelisib 0.014 | gandotinib 0.068 | tozasertib -0.036 | doramapimod 0.027 | bafetinib 0.04 | [6] 0.164

MSH2 (UniProt P43246)
Sequence of UniProt P43246 (P43246 whole entry, looked up): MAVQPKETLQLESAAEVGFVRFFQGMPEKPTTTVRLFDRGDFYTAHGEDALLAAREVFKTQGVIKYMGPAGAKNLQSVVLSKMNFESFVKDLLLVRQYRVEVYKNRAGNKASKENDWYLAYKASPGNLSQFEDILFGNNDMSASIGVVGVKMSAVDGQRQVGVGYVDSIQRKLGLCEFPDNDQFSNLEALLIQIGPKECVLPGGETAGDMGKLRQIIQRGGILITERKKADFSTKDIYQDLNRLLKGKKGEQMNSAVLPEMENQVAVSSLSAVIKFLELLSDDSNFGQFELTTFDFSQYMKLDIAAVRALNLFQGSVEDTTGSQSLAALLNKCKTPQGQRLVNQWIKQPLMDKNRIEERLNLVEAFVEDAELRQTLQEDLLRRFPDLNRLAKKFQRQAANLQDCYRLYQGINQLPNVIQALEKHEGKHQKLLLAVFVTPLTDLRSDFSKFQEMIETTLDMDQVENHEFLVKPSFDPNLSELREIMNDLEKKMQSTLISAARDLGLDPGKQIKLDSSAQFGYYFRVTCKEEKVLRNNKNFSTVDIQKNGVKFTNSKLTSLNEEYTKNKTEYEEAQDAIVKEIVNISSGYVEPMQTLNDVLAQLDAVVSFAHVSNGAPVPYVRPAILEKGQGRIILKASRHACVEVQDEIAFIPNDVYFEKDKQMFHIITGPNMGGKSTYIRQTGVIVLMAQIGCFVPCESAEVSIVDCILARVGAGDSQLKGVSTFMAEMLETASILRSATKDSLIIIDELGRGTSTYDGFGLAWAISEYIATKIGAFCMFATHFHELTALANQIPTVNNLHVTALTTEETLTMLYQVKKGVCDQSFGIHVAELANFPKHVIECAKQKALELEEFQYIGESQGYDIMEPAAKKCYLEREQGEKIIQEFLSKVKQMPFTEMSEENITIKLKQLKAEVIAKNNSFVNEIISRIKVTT
inactive: alvocidib 0.026 | Tubastatin A -0.105 | [1] -0.017 | defactinib 0.023 | [2] 0.007 | encorafenib 0.011 | [3] 0.061 | alisertib -0.011 | [4] -0.002 | gefitinib -0.007 | lapatinib -0.005 | pictilisib -0.003 | crizotinib -0.04 | [5] 0.028 | duvelisib -0.001 | gandotinib -0.068 | tozasertib 0.002 | doramapimod 0.013 | bafetinib -0.026 | [6] 0.002

NIT2 (UniProt Q9NQR4)
inactive: alvocidib 0.046 | Tubastatin A 0.047 | [1] -0.003 | defactinib -0.05 | [2] 0.013 | encorafenib -0.032 | [3] 0.082 | alisertib 0.012 | [4] 0.019 | gefitinib -0.017 | lapatinib 0.002 | pictilisib -0.048 | crizotinib -0.026 | [5] -0.008 | duvelisib 0.011 | gandotinib -0.01 | tozasertib 0.002 | doramapimod -0.023 | bafetinib 0.011 | [6] -0.06

N4BP2 (UniProt Q86UW6)
active: [5] -0.236
inactive: alvocidib 0.063 | Tubastatin A -0.17 | [1] 0.052 | defactinib 0.021 | [2] -0.004 | encorafenib 0.06 | [3] 0.003 | alisertib 0.016 | [4] 0 | gefitinib -0.005 | lapatinib 0.003 | pictilisib 0.054 | crizotinib 0.002 | duvelisib 0.028 | gandotinib 0.014 | tozasertib -0.032 | doramapimod -0.015 | bafetinib -0.038 | [6] 0.149

NFATC2IP (UniProt Q8NCF5)
Sequence of UniProt Q8NCF5 (Q8NCF5 whole entry, looked up): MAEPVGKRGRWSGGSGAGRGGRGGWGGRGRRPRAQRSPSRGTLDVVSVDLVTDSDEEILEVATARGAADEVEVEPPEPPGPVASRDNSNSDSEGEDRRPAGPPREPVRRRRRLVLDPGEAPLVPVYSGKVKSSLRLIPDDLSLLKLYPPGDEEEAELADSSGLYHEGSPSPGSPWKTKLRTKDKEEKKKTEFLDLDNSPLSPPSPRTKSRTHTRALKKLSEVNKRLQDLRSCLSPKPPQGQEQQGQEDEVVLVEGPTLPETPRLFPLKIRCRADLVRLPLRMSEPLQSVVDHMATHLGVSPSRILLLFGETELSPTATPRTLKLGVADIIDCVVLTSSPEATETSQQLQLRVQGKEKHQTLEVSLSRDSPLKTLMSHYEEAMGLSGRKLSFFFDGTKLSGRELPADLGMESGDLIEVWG
active: [3] -0.208
inactive: alvocidib -0.015 | Tubastatin A 0.002 | [1] 0.052 | defactinib 0 | [2] 0.002 | encorafenib 0.003 | alisertib -0.009 | [4] -0.001 | gefitinib 0.023 | lapatinib 0.002 | pictilisib -0.091 | crizotinib 0.027 | [5] 0.059 | duvelisib -0.067 | gandotinib 0.039 | tozasertib -0.035 | doramapimod 0.001 | bafetinib -0.169 | [6] -0.018

NUP160 (UniProt Q12769)
Sequence of UniProt Q12769 (Q12769 whole entry, looked up): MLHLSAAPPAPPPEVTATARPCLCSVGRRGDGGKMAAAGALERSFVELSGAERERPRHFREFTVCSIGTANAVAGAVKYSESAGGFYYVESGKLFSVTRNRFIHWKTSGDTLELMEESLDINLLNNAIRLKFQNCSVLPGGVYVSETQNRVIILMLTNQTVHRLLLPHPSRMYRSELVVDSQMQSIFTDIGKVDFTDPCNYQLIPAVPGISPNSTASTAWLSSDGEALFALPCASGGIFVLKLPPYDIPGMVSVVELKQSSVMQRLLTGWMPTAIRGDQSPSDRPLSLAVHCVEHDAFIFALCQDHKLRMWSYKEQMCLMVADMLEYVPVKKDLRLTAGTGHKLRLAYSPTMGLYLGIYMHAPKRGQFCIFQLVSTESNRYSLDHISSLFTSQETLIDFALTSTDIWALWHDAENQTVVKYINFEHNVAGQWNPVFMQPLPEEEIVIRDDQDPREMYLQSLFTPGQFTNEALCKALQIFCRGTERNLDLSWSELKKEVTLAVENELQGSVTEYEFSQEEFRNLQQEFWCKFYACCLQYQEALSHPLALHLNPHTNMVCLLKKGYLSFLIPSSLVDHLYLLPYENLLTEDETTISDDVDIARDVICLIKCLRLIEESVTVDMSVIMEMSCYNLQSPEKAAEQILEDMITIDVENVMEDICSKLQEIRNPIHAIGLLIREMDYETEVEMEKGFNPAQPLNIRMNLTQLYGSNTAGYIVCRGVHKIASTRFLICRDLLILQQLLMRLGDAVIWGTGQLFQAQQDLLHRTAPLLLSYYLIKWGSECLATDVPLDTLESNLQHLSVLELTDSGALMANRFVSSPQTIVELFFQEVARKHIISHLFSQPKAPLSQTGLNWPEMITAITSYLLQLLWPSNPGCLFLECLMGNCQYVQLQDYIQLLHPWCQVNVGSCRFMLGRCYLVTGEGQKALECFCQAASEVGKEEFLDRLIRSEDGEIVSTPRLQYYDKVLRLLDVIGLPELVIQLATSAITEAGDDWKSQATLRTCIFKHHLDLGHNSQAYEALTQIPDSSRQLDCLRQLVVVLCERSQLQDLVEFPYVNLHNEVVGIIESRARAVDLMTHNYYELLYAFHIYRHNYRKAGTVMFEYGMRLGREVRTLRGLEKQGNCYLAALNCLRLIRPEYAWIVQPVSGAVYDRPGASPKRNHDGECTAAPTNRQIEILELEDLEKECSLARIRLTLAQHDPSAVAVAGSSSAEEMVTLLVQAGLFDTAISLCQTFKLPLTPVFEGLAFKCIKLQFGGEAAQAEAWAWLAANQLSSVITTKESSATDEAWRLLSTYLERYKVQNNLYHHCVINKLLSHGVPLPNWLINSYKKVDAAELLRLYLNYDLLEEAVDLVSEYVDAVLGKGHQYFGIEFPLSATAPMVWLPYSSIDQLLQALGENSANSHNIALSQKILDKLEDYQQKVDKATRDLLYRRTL
inactive: alvocidib 0.029 | Tubastatin A -0.143 | [1] 0.045 | defactinib 0.004 | [2] -0.03 | encorafenib 0.059 | [3] -0.195 | alisertib 0.015 | [4] 0.004 | gefitinib 0.031 | lapatinib 0.004 | pictilisib -0.046 | crizotinib -0.028 | [5] 0.003 | duvelisib -0.007 | gandotinib -0.102 | tozasertib 0.015 | doramapimod 0.032 | bafetinib -0.059 | [6] -0.007

MT-ND1 (UniProt P03886)
Sequence of UniProt P03886 (P03886 whole entry, looked up): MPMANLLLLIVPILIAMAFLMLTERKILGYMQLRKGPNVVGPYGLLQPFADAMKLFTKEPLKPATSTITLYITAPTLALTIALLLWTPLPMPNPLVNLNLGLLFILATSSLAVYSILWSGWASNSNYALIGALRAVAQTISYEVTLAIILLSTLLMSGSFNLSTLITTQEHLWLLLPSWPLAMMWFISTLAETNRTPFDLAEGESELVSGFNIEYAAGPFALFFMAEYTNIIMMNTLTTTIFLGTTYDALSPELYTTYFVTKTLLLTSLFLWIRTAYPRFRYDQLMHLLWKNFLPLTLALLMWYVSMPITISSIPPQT
inactive: alvocidib -0.149 | Tubastatin A -0.037 | [1] 0.043 | defactinib 0.081 | [2] 0.014 | encorafenib 0.046 | [3] -0.051 | alisertib 0.032 | [4] -0.073 | gefitinib 0.087 | lapatinib -0.025 | pictilisib -0.03 | crizotinib -0.062 | duvelisib -0.052 | gandotinib 0.061 | tozasertib -0.074 | doramapimod 0.041 | bafetinib 0.022 | [6] 0.007
active: [5] -0.342

OPA1 isoform 2 (UniProt O60313)
inactive: alvocidib 0.012 | Tubastatin A 0.038 | [1] -0.032 | defactinib -0.013 | [2] -0.042 | encorafenib -0.017 | [3] 0.053 | alisertib 0.03 | [4] -0.041 | gefitinib -0.003 | lapatinib -0.017 | pictilisib 0.002 | crizotinib -0.096 | [5] -0.013 | duvelisib -0.002 | tozasertib 0.03 | doramapimod 0.023 | bafetinib -0.073 | [6] 0.048
active: gandotinib -0.248

PARD3 (UniProt Q8TEW0)
active: [4] 0.438
inactive: alvocidib -0.035 | Tubastatin A -0.087 | [1] -0.021 | defactinib 0.144 | [2] -0.031 | encorafenib 0.007 | [3] 0.061 | alisertib -0.013 | gefitinib 0.04 | lapatinib -0.143 | pictilisib -0.155 | crizotinib -0.096 | [5] 0.014 | duvelisib -0.102 | gandotinib 0.122 | tozasertib 0.064 | doramapimod -0.058 | bafetinib -0.054 | [6] 0.069

ORC2 (UniProt Q13416)
inactive: alvocidib 0.034 | Tubastatin A -0.161 | [1] 0.038 | defactinib 0.034 | [2] -0.008 | encorafenib 0.018 | [3] 0.094 | alisertib 0.012 | [4] -0.002 | gefitinib -0.011 | lapatinib 0.016 | pictilisib -0.049 | crizotinib -0.074 | [5] 0.063 | duvelisib -0.068 | gandotinib -0.087 | tozasertib -0.017 | doramapimod -0.007 | bafetinib -0.034 | [6] 0.011

NFIC (UniProt P08651)
Sequence of UniProt P08651 (P08651 whole entry, looked up): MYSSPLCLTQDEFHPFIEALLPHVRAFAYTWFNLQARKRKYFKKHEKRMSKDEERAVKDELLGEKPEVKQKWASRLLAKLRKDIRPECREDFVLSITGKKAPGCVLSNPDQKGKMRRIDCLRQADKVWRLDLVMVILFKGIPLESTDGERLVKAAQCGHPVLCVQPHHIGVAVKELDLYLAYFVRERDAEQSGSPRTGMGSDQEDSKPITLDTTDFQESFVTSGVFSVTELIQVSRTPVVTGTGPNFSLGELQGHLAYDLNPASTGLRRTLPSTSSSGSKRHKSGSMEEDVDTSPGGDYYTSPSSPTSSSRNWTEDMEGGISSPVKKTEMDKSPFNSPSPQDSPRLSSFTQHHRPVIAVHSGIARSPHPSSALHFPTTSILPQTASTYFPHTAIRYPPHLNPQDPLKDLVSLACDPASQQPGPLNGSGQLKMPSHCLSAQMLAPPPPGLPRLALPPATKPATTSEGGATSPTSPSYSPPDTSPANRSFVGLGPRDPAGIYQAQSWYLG
inactive: alvocidib -0.103 | Tubastatin A -0.104 | [1] 0.078 | defactinib -0.153 | [2] -0.048 | encorafenib 0.121 | [3] -0.025 | alisertib 0 | [4] -0.025 | gefitinib 0.117 | lapatinib -0.004 | pictilisib 0.109 | crizotinib 0.007 | [5] -0.361 | duvelisib -0.002 | gandotinib 0.237 | tozasertib 0.035 | doramapimod 0.139 | bafetinib -0.038 | [6] 0.003

NAA35 (UniProt Q5VZE5)
inactive: alvocidib 0.018 | Tubastatin A -0.056 | [1] -0.007 | defactinib 0.034 | [2] 0 | encorafenib 0.01 | [3] -0.001 | alisertib -0.026 | [4] -0.006 | gefitinib -0.008 | lapatinib 0.009 | pictilisib 0.032 | crizotinib -0.031 | [5] 0.082 | duvelisib -0.007 | gandotinib -0.042 | tozasertib -0.003 | doramapimod 0.031 | bafetinib -0.057 | [6] -0.022
